The values below come from PubChem BioAssay AID1415 (NMMLSC, 2008).

The structures appear in SMILES notation. In all, about 220,000 compounds went through this assay and about 710 (0.32%) were called active. Rule as the data show it: active = binding response below about 49% or above about 150%; inactive = in between. Only a selection was taken, and actives are over-represented in it overall.

The target of this test is Guanine nucleotide-binding protein G(o) subunit alpha (Homo sapiens) (UniProt P09471). Put plainly: RGS4-Galphao interaction inhibitors and enhancers – biochemical, multiplexed bead flow cytometry, primary screen (AID 1415).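 Also: fluorescent Galphao activated with aluminum fluoride binding bead-coupled RGS4.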 The following applies: at 10 µM, actives lie on both sides. On the technique in general: In flow cytometry, cells or beads pass a laser one at a time.
Chain of Guanine nucleotide-binding protein G(o) subunit alpha (Homo sapiens) (P09471 whole entry, looked up): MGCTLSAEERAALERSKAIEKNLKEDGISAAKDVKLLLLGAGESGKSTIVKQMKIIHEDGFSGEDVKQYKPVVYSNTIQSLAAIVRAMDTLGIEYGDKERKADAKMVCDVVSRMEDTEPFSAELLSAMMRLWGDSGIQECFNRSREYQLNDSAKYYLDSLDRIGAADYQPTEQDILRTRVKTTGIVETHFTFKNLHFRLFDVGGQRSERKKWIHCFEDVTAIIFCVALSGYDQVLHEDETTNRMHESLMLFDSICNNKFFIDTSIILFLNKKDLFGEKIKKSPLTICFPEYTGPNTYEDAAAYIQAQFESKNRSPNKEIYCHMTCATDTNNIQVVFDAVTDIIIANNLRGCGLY
Regarding `COCCNC(=S)N/N=C/c1c(C)[nH]c2ccccc12`, the binding response (% of control) is 159% [activator] (active). In the case of `COc1ccccc1-n1c(-c2cc(-c3ccco3)[nH]n2)n[nH]c1=S`, the binding response (% of control) was 7.03% (active). Under `Cc1ccc(Cn2ccc(NC(=O)C3C4CCC(C4)C3C(=O)O)n2)cc1` (stereo not given) stands 103% (inactive); under `Clc1ccc(C2CC(c3cccs3)n3ncnc3N2)cc1Cl` (stereo not given), 97.8% (inactive); under `Cc1nc(NNC(=O)c2ccccc2)cc(-c2ccccc2)n1`, 101% (inactive). `C#CCOCCOCCOCCNc1nc(N2CCN(C(=O)[C@H](C(C)C)n3cc(CCO)nn3)CC2)nc(N2CCN(C(=O)[C@H]([C@@H](C)CC)n3cc(CCCN=C(N)N)nn3)CC2)n1`: the binding response (% of control) was 101% (inactive). To `O=C(Nc1ccc(F)cc1)C1CCN(C(=O)c2ccc([N+](=O)[O-])cc2)CC1` belongs 99.8% (inactive); to `Cc1cc(=O)n2[nH]c(-c3sccc3-n3c(C)ccc3C)cc2n1`, 50.1% (active). Consider `C#CCOCCOCCOCCNc1nc(N2CCN(C(=O)[C@H](CCC(=O)O)n3cc(C(N)CO)nn3)CC2)nc(N2CCN(C(=O)[C@H](CCCCN)n3cc(C(N)[C@H](C)CC)nn3)CC2)n1` (stereo not given in full), for which the binding response (% of control) is 102% (inactive). Under `N#Cc1ccc(CSc2nnc3ccccn23)cc1` stands 101% (inactive). To `CCOc1ccc(-c2c(C)n([O-])c3c([n+]2=O)CCCC3)cc1` belongs 102% (inactive); to `CCOC(=O)c1ccc(NC(=O)c2nc[nH]c2C(=O)NCc2ccccc2)cc1`, 103% (inactive). Turning to `COCCNC(=S)Nc1cc(S(=O)(=O)N2CCOCC2)ccc1N1CCCCC1`, the binding response (% of control) is 97.4% (inactive).

Consider `Nc1ccccc1Sc1cc(Cl)nnc1Cl`, for which the binding response (% of control) was 97.6% (inactive). Consider `Cc1ccc(NC(=O)NCC(c2cccnc2)N2CCOCC2)cc1` (stereo not given), for which the binding response (% of control) was 105% (inactive).

Take `O=C(Nc1ccn(Cc2ccccc2)n1)c1cccc(F)c1`: the binding response (% of control) is 97.8% (inactive). Take `NC1=NC[C@@H](Cc2ccc(O)cc2)N1CC1CCCCC1`: the binding response (% of control) was 87.1% (inactive). As for `CCN(CC)CCn1cnc2c1c(=O)n(CCOC(=O)c1cc(OC)c(OC)c(OC)c1)c(=O)n2C`, the binding response (% of control) is 155% [activator] (active). Under `CC(=O)NS(=O)(=O)c1ccc(NC(=O)C2C3C=CC(C3)C2C(=O)O)cc1` (stereo not given) stands 101% (inactive). Under `Cc1ccc(S(=O)(=O)CC(=O)Nc2c(C)n(C)n(-c3ccccc3)c2=O)cc1` stands 97.9% (inactive). `Cc1ccc(NC(=O)c2oc(=O)c3ccccc3c2-c2ccccc2)c(C)c1`: the binding response (% of control) is 105% (inactive). For `O=C(NC1CCc2ccccc21)C12CN(Cc3ccccc3)CC1C(c1cccc([N+](=O)[O-])c1)=NO2` (stereo not given), the binding response (% of control) was 99.7% (inactive).

With `CC(C)C(NS(=O)(=O)c1cccs1)C(=O)Nc1nc(C(C)(C)C)cs1` (stereo not given), the binding response (% of control) was 99% (inactive). Take `Cn1c(CC2Sc3ccccc3NC2=O)nnc1SCC(=O)c1ccc(Cl)cc1` (stereo not given): the binding response (% of control) is 88.2% (inactive).

As to `CCC(=O)Nc1nc(OC)cc(OC)n1`, the binding response (% of control) is 102% (inactive). To `Nc1ccc(C(=O)OCC(=O)NC2CCS(=O)(=O)C2)cc1[N+](=O)[O-]` (stereo not given) belongs -18.4% (active); to `CCN(C(=O)COC(=O)c1cc(S(=O)(=O)N2CCc3ccccc32)ccc1OC)C1CCS(=O)(=O)C1` (stereo not given), 104% (inactive); to `C=CCn1c(Cn2nnc3ccccc32)nnc1SCC(=O)N/N=C/c1cc(Br)cc(OC)c1O`, -38.5% (active).

As to `O=C(CC1SCCNC1=O)Nc1ccc(Cl)cc1` (stereo not given), the binding response (% of control) was 102% (inactive). Under `COc1cc(/C=C/C(=O)N2c3ccccc3Sc3ccc(C(F)(F)F)cc32)cc(OC)c1OC` stands 103% (inactive). Turning to `CC(OC(=O)c1ccc2ccccc2n1)C(=O)c1ccccc1` (stereo not given), the binding response (% of control) was 103% (inactive). Consider `COc1cc(OC)cc(C(=O)NCCSCc2ccco2)c1`, for which the binding response (% of control) is 93.2% (inactive). `CCCCCCCCCOC1OC(CO)C(O)C(O)C1NC(C)=O` (stereo not given): the binding response (% of control) is 98.8% (inactive). Regarding `CC(Nc1nc(N2CCN(CCO)CC2)nc2ccccc12)c1ccccc1` (stereo not given), the binding response (% of control) was 100% (inactive). Under `COc1ccc(Cl)cc1C(=O)NNC(=S)NC(=O)/C=C/c1ccco1` stands 104% (inactive); under `CC(C(=O)O)n1cnc2sc3c(c2c1=O)CCCC3` (stereo not given), 94.7% (inactive).

As to `C#CCOCCOCCOCCNc1nc(N2CCN(C(=O)[C@H](CCC(=O)O)n3cc(C(N)CO)nn3)CC2)nc(N2CCN(C(=O)[C@H](CCCCN)n3cc(C(N)CC(C)C)nn3)CC2)n1` (stereo not given in full), the binding response (% of control) is 104% (inactive). Under `COC(=O)c1ccc(CN2CCN(CCCc3ccccc3)C(CCO)C2)cc1` (stereo not given) stands 91.5% (inactive).

`CCOC(=O)NNc1cc(C(F)(F)F)ccn1`: the binding response (% of control) was 169% [activator] (active). Take `Cc1nc2cc(NC(=O)NC3CC3)ccc2n1C`: the binding response (% of control) is 103% (inactive). Take `CCCn1cc(SCC(N)=O)c2ccccc21`: the binding response (% of control) is 82.2% (inactive).

Consider `COc1cccc(C(=O)NNC(=O)c2ccccc2Br)c1`, for which the binding response (% of control) was 103% (inactive). Under `CCOc1ccc(NC(=O)CSc2ncnc3c2sc2ccccc23)cc1` stands 103% (inactive); under `Oc1ccc(N=Nc2nccs2)c(O)c1`, -21.6% (active). Under `CCc1n[nH]c(=S)n1/N=C/c1c[nH]c2ccc(Br)cc12` stands 103% (inactive). Under `CCOC(=O)C1Cn2c(nc3c(c2=O)C(C)(CC)Cc2ccccc2-3)S1` (stereo not given) stands 93% (inactive).

As for `COC(=O)CNc1nc(Cl)nc(N2CCC(C)CC2)n1`, the binding response (% of control) is 101% (inactive). Turning to `Cc1ccc(OCC(=O)Nc2nnc(-c3ccco3)s2)cc1`, the binding response (% of control) is 102% (inactive). In the case of `Cc1ccc(Cn2ccc(NC(=O)c3cc(C(C)C)on3)n2)cc1`, the binding response (% of control) was 49% (active). Under `O=C(COc1ccc(/C=N/NC(=O)c2ccc(O)cc2)cc1)Nc1ccc([N+](=O)[O-])cc1` stands 103% (inactive); under `O=S(=O)(NC(=S)Nc1ccccc1)c1ccc(F)cc1`, 103% (inactive). On to `CC(C)Oc1ccc(CC(=O)NNC(=S)Nc2ccc(Br)cc2)cc1`, for which the binding response (% of control) is 99.3% (inactive). Under `NC(=O)CSc1c[nH]c2ccccc12` stands 30% (active); under `COCCCNC(=S)N(Cc1ccccc1)Cc1ccc(F)cc1`, 106% (inactive). Under `Cc1[nH]c2ccccc2c1/C=N\NC(=O)Cn1nnc(-c2ccccc2)n1` stands 102% (inactive); under `Cc1ccc(C2NC(C(=O)O)CS2)cc1` (stereo not given), 103% (inactive); under `Cc1nnc(SCC(=O)N2c3ccccc3C(C)(c3ccc(Cl)cc3)CC2(C)C)s1` (stereo not given), 96.9% (inactive). Turning to `O=C(CSc1ccc2nnc(-c3ccccc3)n2n1)N1CCCc2ccccc21`, the binding response (% of control) was 156% [activator] (active). To `Cc1ccc(NC(=O)Nc2cccc(C(F)(F)F)c2)nc1` belongs 99.7% (inactive); to `CCN(CC)c1ccc(S(=O)(=O)N2CCOCC2)cc1NC(=O)CSc1cccc[n+]1[O-]`, 91.7% (inactive).

`Cc1ccc(S(=O)(=O)N(C)CC(=O)N2CCc3ccccc32)cc1`: the binding response (% of control) was 104% (inactive). To `O=C(CN1CCN(c2ccc(Cl)cc2)CC1)N1CCCC1` belongs 104% (inactive).

Regarding `Cc1ccc(N2C(=O)C(Cc3ccccc3)NC2=S)cc1` (stereo not given), the binding response (% of control) is 104% (inactive). Regarding `CSc1ccc(/C=C/C(=O)NC23CC4CC(CC(C4)C2)C3)cc1`, the binding response (% of control) was 99.9% (inactive). Under `COc1ccc(CNC(=O)C2CCC(CNc3c(N4CCOCC4)c(=O)c3=O)CC2)cc1` (stereo not given) stands 106% (inactive); under `O=C(c1ccc(Br)o1)N(c1ccccn1)C1CCCCC1`, 92.3% (inactive); under `COC(=O)c1c(C)oc(C)c1S(=O)(=O)NCc1ccc(Cl)cc1`, 98.2% (inactive). As to `Cn1c(=O)c2c(n(Cc3ccccc3)c1=O)NC(=O)C2CC(=O)N1CCc2ccccc2C1` (stereo not given), the binding response (% of control) was 21.4% (active). Under `CCc1c(C)nc2cc(-c3cccs3)[nH]n2c1=O` stands 93.5% (inactive); under `CC(=O)Nc1ccc(/C=N/NC(=O)c2cccs2)cc1`, 99.4% (inactive); under `[O-][n+]1c2c(nn1-c1ccc(Cl)c(Cl)c1)-c1nonc1CC2`, 106% (inactive). As for `CCCn1c(SCC(=O)N2CCc3ccccc32)nnc1-c1ccncc1`, the binding response (% of control) is 99.9% (inactive). Under `O=C(CSc1nnc(-c2cccs2)n1Cc1ccccc1)N1CCc2ccccc2C1` stands 99.4% (inactive); under `CS(=O)(=O)c1sc(C(=O)NC(=S)Nc2ccc(OC(F)(F)F)cc2)c2c1C=CCC2`, 113% (inactive); under `COc1ccc(C)cc1S(=O)(=O)N(CC(=O)Nc1cccc([N+](=O)[O-])c1)c1ccc(C)cc1`, 87.7% (inactive). On to `CCOC(=O)c1c(C)[nH]c(C2=NNC(=NC(C)COC)SC2)c1C` (stereo not given), for which the binding response (% of control) was 92.4% (inactive). As to `COCC(C)n1c(C)cc(C(=O)COc2ccc(C)nc2[N+](=O)[O-])c1C` (stereo not given), the binding response (% of control) is 99.8% (inactive).

`C=CCC1(CC=C)CCCN1C(=O)CC1C(=O)NCCN1Cc1ccccc1OC` (stereo not given): the binding response (% of control) was 102% (inactive). Under `CCCC1C(c2ccccc2)C(C#N)(C#N)C2(C#N)CC1(N)NC2=O` (stereo not given) stands 162% [activator] (active); under `Cc1cccc(CSc2nc3c(c(=O)n2C)SCC3)c1`, 98.4% (inactive).

As for `CCC(=O)NC(Nc1cc(C)ccn1)(C(F)(F)F)C(F)(F)F`, the binding response (% of control) was 104% (inactive).

On to `CC(Oc1ccccc1)C(=O)Nc1oc(-c2ccco2)c(-c2ccco2)c1C#N` (stereo not given), for which the binding response (% of control) is 96.1% (inactive). To `Cc1cs/c(=N\N=C\c2ccc(O)cc2)n1Cc1ccco1` belongs 99.6% (inactive).

Regarding `C=CCc1cccc2cc(C(=O)NC3CCCC3)c(=O)oc12`, the binding response (% of control) is 97.8% (inactive). `CC(C)=CCc1c(O)c(CC=C(C)C)c2occ(-c3ccc(O)cc3)c(=O)c2c1O`: the binding response (% of control) is 96.8% (inactive). Turning to `Cc1ccc(-c2c[n+](=O)c3c(n2[O-])CCC3)cc1`, the binding response (% of control) is 101% (inactive).

Take `COc1ccc(C2CC(c3ccccc3)Nc3ncnn32)cc1` (stereo not given): the binding response (% of control) was 99.7% (inactive). Under `CCOc1cc(NC(=O)c2ccccn2)c(OCC)cc1NC(=O)c1ccc(OC)cc1` stands 102% (inactive); under `Cc1c(S(=O)(=O)NCc2ccccc2)c(=O)n(C)c(=O)n1C`, 103% (inactive); under `CCN(CC)S(=O)(=O)c1ccc(NC(=O)c2cccnc2Cl)c(NC(=O)c2cccnc2Cl)c1`, 101% (inactive).
